Rows were chosen to be rich in hits. Some 3.1% of all compounds tested hit in one or more screens of this group.
TWEAK-Fn14 inh: inhibitors of TWEAK-Fn14 interaction signaling. TWEAK-stimulated Fn14 reporter cells, luciferase luminescence, 8 h. inhibition, % at 10 µM. 2% of 360,000 active. AID 1159606; in the data active = inhibition above about 50%
PAX8 reporter: PAX8 transcriptional activity inhibition; inhibition, % at 12.6 µM; 1.2% of 360,000 active; AID 652154; RMG-I TPO-luciferase reporter, SteadyGlo, 24 h;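 active = mean replicate inhibition at least 60% with every replicate also reaching 60%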;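 note: luciferase light reporting Pax8 driven TPO promoter activity; plate controls were median of neutral control wells for no effect and mitoxantrone controls for full effect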
LGR2 antag: inhibitors of bursicon-induced Drosophila LGR2 receptor cAMP signaling. HEK293 LGR2, CRE-luciferase, bursicon-stimulated, 4 h. inhibition, % at 9.99 µM. 0.35% of 380,000 active. AID 720647;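 active = drop in luminescence signal, shown as inhibition above about 50% in the replicate tests, limit read from the data, passing the limit was not always enough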;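 note: agonist challenge used bursicon conditioned medium at about half maximal strength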
EWS-Fli block: EWS/Fli transcriptional activity inhibition | inhibition, % at 12.6 µM | 0.67% of 350,000 active | A673 NR0B1-luciferase reporter, viability-normalised;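 active = mean inhibition of at least 50% after viability correction, with every replicate also passing that limit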;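 note: firefly luciferase signal divided by Alamar Blue viability fluorescence both relative to DMSO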
TROY signal inh: inhibitors of TROY-dependent NF-kB signaling | 0.98% of 360,000 active | inhibition, % at 10 µM | Q293 LMP1-TROYcd NF-kB luciferase reporter, 4 h;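 active = compounds whose plate-normalised and pattern-corrected inhibition of the luciferase reporter signal at the single screening dose is 50% or more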
LMP1 NFkB inh: reduces LMP1-driven NF-kappaB luciferase signal. 0.69% of 350,000 active. AID 504558. inhibition, % at 12.5 µM. LMP1-induced NF-kappaB luciferase reporter cells, luminescence; in the data active = inhibition above about 41%;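 note: 0% = neutral control wells and 100% = reference inhibitor control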
Starred values were filed as active, the others as inactive.

What do the screens show for `Cc1ccc(-c2nc(-c3ccccn3)no2)cc1[N+](=O)[O-]`?
TWEAK-Fn14 inh: 61.8*; PAX8 reporter: -24.6; LGR2 antag: inconclusive; EWS-Fli block: 37.2; TROY signal inh: 24.6; LMP1 NFkB inh: 27.6

What do the screens show for `Cc1ccc(-c2nc(=S)c3c(n2CCN2CCOCC2)CC(C)(C)OC3)cc1`?
TWEAK-Fn14 inh: 20.9; LGR2 antag: 3.2; TROY signal inh: 52.2*; LMP1 NFkB inh: -1.5

What do the screens show for `O=C1C=C(N2CCOCC2)c2ccccc2C1=O`?
TWEAK-Fn14 inh: 9.7; PAX8 reporter: 74.1*; LGR2 antag: 29.7; EWS-Fli block: 48.9; TROY signal inh: 12.4; LMP1 NFkB inh: 12.5

What do the screens show for `COc1ccc(N=[N+]([O-])c2ccc(OC)cc2)cc1`?
TWEAK-Fn14 inh: 62.3*; PAX8 reporter: -185.2; LGR2 antag: 71.7*; EWS-Fli block: inconclusive; TROY signal inh: -6.3; LMP1 NFkB inh: -3.5

Results for Cc1noc(C)c1S(=O)(=O)N(C)C[C@@H]1Oc2c(cccc2N(C)C)C(=O)N([C@H](C)CO)C[C@@H]1C ?
PAX8 reporter: -18.1; LGR2 antag: -18.0; EWS-Fli block: 2.9

What do the screens show for `O=Cc1cn(-c2ccccc2)nc1-c1ccc(F)cc1`?
TWEAK-Fn14 inh: 9.2; PAX8 reporter: -54.4; LGR2 antag: -34.9; EWS-Fli block: -50.5; TROY signal inh: -48.4; LMP1 NFkB inh: -14.3

Results for Cc1cc(Nc2cccc([N+](=O)[O-])c2)n2c(nc3ccccc32)c1C#N ?
TWEAK-Fn14 inh: 76.7*; LGR2 antag: 31.8; TROY signal inh: 25.5; LMP1 NFkB inh: 49.5*

How did CN(C)c1ccc(CC(=O)c2nc3ccccc3s2)cc1 do in these assays?
TWEAK-Fn14 inh: 78.0*; PAX8 reporter: -18.6; EWS-Fli block: -71.0; TROY signal inh: 75.7*; LMP1 NFkB inh: -10.0

What do the screens show for `O=C(/C=C/Sc1ccc(C(F)(F)F)cn1)c1ccccc1`?
TWEAK-Fn14 inh: 60.1*; PAX8 reporter: 17.8; LGR2 antag: -61.4; EWS-Fli block: 40.1; TROY signal inh: 22.3; LMP1 NFkB inh: -7.1

Results for O=C(Nc1cccc(S(=O)(=O)Nc2ccccc2F)c1)c1ccc2ccccc2n1 ?
TWEAK-Fn14 inh: 33.3; PAX8 reporter: 2.4; LGR2 antag: -4.7; EWS-Fli block: 8.2; TROY signal inh: 15.7; LMP1 NFkB inh: 3.6

Results for C[C@H]1CN([C@@H](C)CO)S(=O)(=O)c2ccc(C#Cc3ccc(F)cc3)cc2O[C@H]1CN(C)C(=O)NC1CCCCC1 ?
PAX8 reporter: 77.5*; LGR2 antag: 22.2; EWS-Fli block: 7.9

Results for C[C@H]1CCCCO[C@@H](CN(C)C(=O)Nc2ccc(C(F)(F)F)cc2)[C@@H](C)CN([C@@H](C)CO)C(=O)c2cc(NC(=O)Nc3ccc4c(c3)OCO4)ccc2O1 ?
PAX8 reporter: 0.6; LGR2 antag: 7.6; EWS-Fli block: -38.9

Results for COCCn1c(SCC(=O)c2ccc3c(c2)OCCO3)nnc1-c1ccoc1C ?
TWEAK-Fn14 inh: 9.8; PAX8 reporter: 13.8; TROY signal inh: 14.7; LMP1 NFkB inh: -5.6

Results for Cc1noc(C)c1NC(=O)N(C)C[C@@H]1Oc2ccc(NC(=O)CCCN(C)C)cc2C(=O)N([C@H](C)CO)C[C@H]1C ?
PAX8 reporter: -7.3; LGR2 antag: 10.7; EWS-Fli block: 11.0

What do the screens show for `COc1ccc(NC(=O)Nc2ccc3c(c2)CC(=O)N([C@H](C)CO)C[C@@H](C)[C@H](CN(C)S(=O)(=O)c2cccs2)O3)cc1`?
PAX8 reporter: -10.5; LGR2 antag: 20.2; EWS-Fli block: -1.4

Results for C#CC[N+](C)(C)CCCCCCCC ?
TWEAK-Fn14 inh: -5.7; PAX8 reporter: 0.8; LGR2 antag: 1.5; EWS-Fli block: 7.4; TROY signal inh: 8.6; LMP1 NFkB inh: 0.7

How did COc1cc(NC(=O)CSc2nnc(-c3cc(C)on3)o2)cc(OC)c1 do in these assays?
TWEAK-Fn14 inh: 1.9; PAX8 reporter: 31.6; LGR2 antag: 8.3; EWS-Fli block: -9.6; TROY signal inh: 7.1; LMP1 NFkB inh: -7.0

What do the screens show for `O=C1CC(c2ccccc2)Sc2nc3ccccc3n21` (stereo not drawn)?
TWEAK-Fn14 inh: 33.7; PAX8 reporter: -4.0; LGR2 antag: -15.2; EWS-Fli block: -16.2; TROY signal inh: 49.3; LMP1 NFkB inh: -15.5

What do the screens show for `O=C(C[C@@H]1CC[C@@H]2[C@H](COC[C@@H](O)CN2Cc2ccc(Cl)cc2)O1)NCCc1ccccc1`?
PAX8 reporter: 39.4; LGR2 antag: -0.3; EWS-Fli block: 8.3

How did CO[C@@H]1CN(C)C(=O)c2cc(NS(=O)(=O)c3cccc(C)c3)ccc2OC[C@@H](C)NC[C@H]1C do in these assays?
LGR2 antag: 4.9; EWS-Fli block: 12.2

Results for COc1ccc(-c2csc(NC(=O)c3ccccc3F)n2)cc1 ?
TWEAK-Fn14 inh: 6.7; PAX8 reporter: -8.1; LGR2 antag: -2.9; EWS-Fli block: -16.9; TROY signal inh: -9.0; LMP1 NFkB inh: -9.5

How did O=C(C[C@@H]1CC[C@@H]2[C@H](COC[C@H](O)CN2C(=O)Nc2ccccc2)O1)NCc1ccncn1 do in these assays?
PAX8 reporter: -8.6; LGR2 antag: -14.5; EWS-Fli block: -15.6

How did COc1cccc(C(=O)O/N=C(\N)c2ccccn2)c1OC do in these assays?
TWEAK-Fn14 inh: 81.0*; PAX8 reporter: 3.3; LGR2 antag: 69.5*; EWS-Fli block: -85.7; TROY signal inh: 4.6; LMP1 NFkB inh: 51.8*

What do the screens show for `Cc1ccc(C(=O)NC2CCCCCCC2)c(Cl)c1`?
TWEAK-Fn14 inh: 74.7*; PAX8 reporter: 5.9; LGR2 antag: 80.2*; EWS-Fli block: 56.3*; TROY signal inh: 40.5; LMP1 NFkB inh: 8.2

What do the screens show for `C[C@@H]1CN([C@@H](C)CO)C(=O)c2cc(C#CC(C)(C)O)cnc2O[C@@H]1CN(C)Cc1cncnc1`?
LGR2 antag: 7.5; EWS-Fli block: 0.9

How did Cc1ccc2nc(-c3ccccn3)oc2c1 do in these assays?
TWEAK-Fn14 inh: 53.4*; TROY signal inh: -12.7; LMP1 NFkB inh: 17.6

What do the screens show for `O=C(/C=C/c1ccc(Cl)cc1)N1CCN(c2ccc([N+](=O)[O-])c(N3CCOCC3)c2)CC1`?
TWEAK-Fn14 inh: 64.3*; PAX8 reporter: 22.8; LGR2 antag: 29.8; TROY signal inh: 56.4*; LMP1 NFkB inh: 21.0

Results for C[C@@H]1CN([C@@H](C)CO)C(=O)Cc2cc(NS(=O)(=O)c3cn(C)cn3)ccc2O[C@@H]1CN(C)CC1CC1 ?
LGR2 antag: 15.0; EWS-Fli block: -1.3

What do the screens show for `Nc1c(NC(=O)CC[n+]2ccccc2)cccc1[N+](=O)[O-]`?
TWEAK-Fn14 inh: 52.1*; PAX8 reporter: 22.6; EWS-Fli block: -10.6; TROY signal inh: 45.8; LMP1 NFkB inh: 2.4

What do the screens show for `COc1cc(NS(C)(=O)=O)ccc1Nc1c2ccccc2nc2ccccc12`?
TWEAK-Fn14 inh: -213.3; PAX8 reporter: 70.6*; LGR2 antag: -6.8; EWS-Fli block: 57.6*; TROY signal inh: -86.5; LMP1 NFkB inh: 57.4*

How did Cc1nn(-c2ccc(Cl)cc2Cl)c(=O)c2ccccc12 do in these assays?
TWEAK-Fn14 inh: -6.3; LGR2 antag: 22.4; EWS-Fli block: 3.9; TROY signal inh: -6.3; LMP1 NFkB inh: 7.2

High-throughput results: PubChem BioAssay, several laboratories
